Screening data (PubChem BioAssay)
This is a sample that favours compounds with a hit; in the whole collection about 4.6% have one here.
SKKanGAS inh – blocks kanamycin growth of S. pyogenes SKKanGAS strain; BacTiter-Glo, 6 h; inhibition, % at 7.5 µM; actives 1.3% (n = 300,000);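 active = mean replicate score, as percent of positive control median, at least 50; inconclusive = mean below 50 but one replicate at or above 50; inactive = mean and every replicate below 50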;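 also: strain carries kanamycin resistance gene driven by streptokinase promoter and grows in 40 µg/ml kanamycin; loss of luminescence reflects streptokinase promoter inhibition or plain growth inhibition; 0% = median of DMSO wells and 100% = positive control at its reference dose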
PfHsp90 set2 – inhibits growth of yeast expressing Plasmodium falciparum Hsp90 | actives 0.32% (n = 310,000) | inhibition, % at 9.4 µM | S. cerevisiae expressing PfHsp90, BacTiter-Glo ATP, 48 h; yeast lacking PDR1 and PDR3 efflux regulators;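 active = every replicate shows inhibition above about 80%, whatever the replicate mean, limit read from the data; inconclusive = mean inhibition reaches the set limit but some replicate falls short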;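 also: 0% = DMSO neutral controls and 100% = 20 µM radicicol positive controls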
V-ATPase pHluor – yeast V-ATPase proton transport regulation by pHLuorin. AID 504577. actives 0.37% (n = 350,000). S. cerevisiae, pHLuorin cytosolic pH fluorescence. response, % at 10 µM; in the data active = response mostly above about 7.3%, no sharp cut-off; inactive = mostly below about 5.4%; also: actives read high
tim10-1 inh – tim10-1 yeast growth inhibition | S. cerevisiae tim10-1 ts strain growth, BacTiter-Glo, 24 h | inhibition, % at 20 µM | actives 2.2% (n = 330,000) | AID 463190;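 active = inhibition of at least 40%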;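 also: mutant grown at 25 °C; 0% = DMSO wells with yeast and 100% = wells holding no yeast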
TIM10 inh – TIM10 yeast growth inhibition | S. cerevisiae TIM10 strain growth, BacTiter-Glo luminescence, 24 h | inhibition, % at 10 µM | actives 1.4% (n = 330,000);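 active = inhibition of 40% or more at the single tested concentration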;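 also: wild-type TIM10 isogenic control strain grown at permissive 25 °C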
tim23-1 inh – growth inhibitors of tim23-1 mutant yeast; S. cerevisiae tim23-1 growth, BacTiter-Glo luminescence, 24 h; inhibition, % at 20 µM; actives 1.3% (n = 330,000); AID 463212;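 active = growth inhibition of the mutant yeast at or above 50%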;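 also: temperature-sensitive mutant grown at 25 °C; plate controls were DMSO-treated mutant yeast for no effect and medium wells lacking yeast for full effect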
tim10-1 conf – confirmation of tim10-1 mutant yeast growth inhibitors | shares compounds with tim10-1 inh | S. cerevisiae tim10-1 ts strain growth, BacTiter-Glo, 24 h | inhibition, % at 20 µM | actives 56% (n = 7,400);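 active = inhibition of yeast growth at or above a set limit in either of two repeat tests at 20 µM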;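 also: tim10-1 mutant grown at permissive 25 °C to find synthetic lethal compounds; 0% = DMSO yeast wells and 100% = medium wells without yeast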
tim10 confirm – confirmation of TIM10 yeast growth inhibitors | S. cerevisiae tim10 strain growth, BacTiter-Glo luminescence, 24 h | AID 463215 | actives 63% (n = 4,600) | inhibition, % at 10 µM | shares compounds with TIM10 inh;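 active = inhibition of yeast growth at or above a set limit in either of two replicates at 10 µM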;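 also: this counterscreen used the strain with wild-type TIM10; 0% = yeast with DMSO and 100% = medium wells lacking yeast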
tim23-1 confirm – tim23-1 yeast growth inhibition, confirmed | shares compounds with tim23-1 inh | S. cerevisiae tim23-1 growth, BacTiter-Glo luminescence, 24 h | inhibition, % at 20 µM | actives 83% (n = 4,400) | AID 463218;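 active = inhibition above about 39% in either of two replicate wells at 20 µM, limit read from the data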;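 also: temperature-sensitive tim23-1 mutant grown at 25 °C; 0% = DMSO wells with yeast and 100% = medium wells without yeast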
Starred values were filed as active, the others as inactive; ? = inconclusive; . = no result given.

SMILES | SKKanGAS inh | PfHsp90 set2 | V-ATPase pHluor | tim10-1 inh | TIM10 inh | tim23-1 inh | tim10-1 conf | tim23-1 confirm | others
Cc1cccc(CC2CC(=O)N(c3nc4ccccc4s3)C2=O)c1 (stereo not drawn) | -1.6 | -9.3 | -1.5 | 33.9 | 31.8 | 31.3 | . | .
O=[N+]([O-])c1nn(-c2ccc3c(c2)OCCO3)n(O)c1=NC1CCCCCC1 | 7.0 | -19.5 | -4.0 | 52.8* | 55.3* | 56.4* | 56.3* | 48.5* | tim10 confirm=45.4*
O=C(CCc1ccc(Oc2cc([N+](=O)[O-])cc([N+](=O)[O-])c2)cc1)N1CCCCCC1 | 14.0 | -20.9 | -1.4 | 42.7* | 44.6* | 51.0* | 38.5* | 50.5* | tim10 confirm=42.2*
O=C1CC(C(=O)N2CCc3ccccc32)CN1c1ccccc1 (stereo not drawn) | -5.6 | 11.6 | 5.0 | -16.9 | 7.5 | -1.8 | . | .
O=C1c2ccccc2C(=O)c2c(Nc3ccc(CCO)cc3)ccc(O)c21 | 82.9* | 6.9 | 2.0 | 59.0* | 34.1 | 56.9* | 36.9* | 51.3*
Cc1cccc(-c2cc3nc4c(c(NCc5ccco5)n3n2)CCCC4)c1 | 14.7 | 9.7 | -7.2 | 53.0* | 26.6 | 53.8* | 33.7* | 56.5*
COc1ccccc1/C=C1\N=C(C(C)(C)C)OC1=O | -2.9 | 1.3 | -1.5 | 44.4* | 46.7* | 51.2* | 47.0* | 67.1* | tim10 confirm=34.4*
CC1C(=O)CC(c2ccccc2)N(C)C1c1ccccc1 (stereo not drawn) | 1.8 | 4.2 | -0.3 | 18.0 | 16.4 | 24.1 | . | .
COc1cc(/C=N/NC(=O)c2cc(C)oc2C)cc(OC)c1OC | 2.1 | 13.0 | -4.6 | 0.2 | -2.3 | 12.0 | . | .
COc1cccc(C(=O)Oc2ccc3ccc(O)cc3c2)c1 | -3.0 | . | . | 42.6* | 33.9 | 56.6* | 38.0* | 53.8*
CCOC(=O)C(=CNNc1cccc(Cl)c1)C(=O)OCC | -13.3 | 17.9 | . | 41.1* | 26.6 | 54.8* | 53.4* | 71.8*
O=C1/C(=C/c2cccc(F)c2)Oc2cc(O)ccc21 | 1.0 | 21.7 | -0.5 | 51.7* | 23.9 | 51.5* | 38.8* | 70.8*
CCCCCCCCCCC[N+](C)(C)CC/C=C1/c2ccccc2Sc2ccc(Cl)cc21 | 89.9* | 106.8* | 10.4 | 98.0* | 81.7* | 89.5* | 97.2* | 93.6* | tim10 confirm=82.5*
Cc1cccc(C(=O)OCC(=O)NC2CC2)c1O | . | 2.9 | 4.9 | -7.0 | -8.2 | -10.5 | . | .
Cc1c(C)c2ccc(OC(C)C(=O)NCCCN3CCOCC3)c(C)c2oc1=O (stereo not drawn) | 0.3 | 4.6 | 1.2 | 13.3 | -0.1 | 12.4 | . | .
COc1nc(N(C)C)nc(N(OC)S(=O)(=O)c2ccccc2Cl)n1 | 11.6 | . | -2.4 | 21.9 | 19.6 | 21.3 | . | .
CC1CC(NS(=O)(=O)c2cccs2)CC(C)(C)C1 (stereo not drawn) | -3.6 | -12.6 | 3.5 | 9.5 | 14.9 | 26.3 | . | .
COc1cc(F)cc(-c2ccc3c(c2)c(-c2cccs2)c(-c2cc(OC)cc(OC)c2)n3C)c1 | . | -9.0 | 3.5 | 19.2 | 2.3 | 17.3 | . | .
COc1cc(/C=C/C(=O)c2c(O)ccc3c(C)cc(=O)oc23)ccc1O | 33.0 | -33.1 | 6.1 | 77.7* | 57.1* | 73.3* | 71.8* | 82.0* | tim10 confirm=72.9*
CCCCc1c(C)c(C#N)c2nc3ccccc3n2c1NCCN(C)C | -6.6 | 17.7 | 4.0 | 57.2* | 51.9* | 65.3* | 63.0* | 68.8* | tim10 confirm=37.2*
Cc1c(Cc2ccccc2)c(NCCN(C)C)n2c(nc3ccccc32)c1C#N | -2.9 | 110.7* | -12.2 | 47.9* | 69.0* | 57.5* | 56.8* | 69.5* | tim10 confirm=80.2*
CCCOc1ccccc1OCC(=O)Nc1cc(Cl)ccc1-n1cncn1 | -7.8 | -7.9 | 0.6 | 32.7 | 20.9 | 49.2 | . | .
CNC(=O)N(O)C1N(/N=C/c2c(F)cccc2Cl)C(=S)SC1(C)C (stereo not drawn) | 3.0 | -2.9 | 1.6 | 10.9 | 5.4 | 13.7 | . | .
COCc1cc(N2CCCCC2)nc(-c2ccccc2)n1 | -3.9 | -3.8 | -1.8 | 31.5 | 32.6 | 40.8 | . | .
Cc1nc(NC(=O)COC(=O)c2cccs2)c(Cl)cc1Cl | . | . | 1.0 | 11.0 | 9.3 | 30.3 | . | .
SMILES | SKKanGAS inh | PfHsp90 set2 | V-ATPase pHluor | tim10-1 inh | TIM10 inh | tim23-1 inh | tim10-1 conf | tim23-1 confirm | others
CSc1nc2ccc(NS(=O)(=O)c3ccc(Cl)s3)cc2s1 | 10.0 | -56.7 | 2.7 | 43.8* | 47.5* | 58.5* | 32.4* | 78.2* | tim10 confirm=43.8*
O=C1CC(N2CCCc3ccccc32)C(=O)N1c1ccccc1Cl (stereo not drawn) | 2.5 | -7.5 | 2.0 | -4.6 | 2.7 | -14.5 | . | .
O=C(c1ccc2ccccc2c1)C1CCCN(S(=O)(=O)c2cccnc2)C1 (stereo not drawn) | -8.6 | -12.8 | 3.6 | 26.1 | 18.4 | 31.5 | . | .
COc1ccc(C(=O)N/N=C(\C)c2ccccn2)cc1OC | 37.8 | -4.7 | 7.3 | 25.9 | 11.0 | 12.0 | . | .
O=[N+]([O-])c1cc2cccnc2c2ncccc12 | 4.1 | . | . | -7.1 | -14.7 | 23.2 | . | .
Cc1ccccc1C(=O)Oc1ccc2ccc(O)cc2c1 | 2.0 | -24.7 | -2.2 | 48.9* | 33.6 | 51.1* | 45.8* | 49.0*
Nc1c(C(=O)CSc2nnnn2-c2ccccc2)c(=O)[nH]c(=O)n1C1CC1 | . | -0.1 | -2.2 | 2.6 | -5.3 | 9.0 | . | .
O=[N+]([O-])c1ccc(N=Nc2ncc[nH]2)cc1 | 2.6 | -5.4 | -4.4 | 44.6* | 44.1* | 51.9* | 30.5 | -24.4 | tim10 confirm=33.0*
Cc1ccc(S(=O)(=O)NN2C(=O)/C(=C/c3cccc(F)c3)SC2=S)cc1 | 5.0 | -65.4 | 0.0 | 46.6* | 40.2* | 70.7* | 28.3 | -23.9 | tim10 confirm=40.4*
CC1(C)C(CSc2nc3ccccc3[nH]2)C1(Cl)Cl (stereo not drawn) | 0.1 | -3.6 | 0.0 | 45.4* | 34.7 | 57.3* | 24.6 | 60.1*
N#Cc1nc(-c2cccs2)oc1NCCN1CCOCC1 | 1.1 | . | -4.8 | 9.6 | -3.2 | -2.2 | . | .
CC1=C(C(=O)N(C)C)CC(CC(=O)NCCCCc2ccccc2)C(=O)N1Cc1ccc(C(C)(C)C)cc1 (stereo not drawn) | . | . | 1.2 | . | . | . | . | .
Cc1ccc(N=Cc2cc(Br)cc(Cl)c2O)cc1 | 12.1 | -61.5 | -2.6 | 51.0* | 33.4 | 77.3* | 16.9 | 77.7*
Cc1cc(=O)oc2c(C(=O)/C=C\c3cccs3)c(O)ccc12 | 12.4 | -70.4 | -0.3 | 53.8* | 55.7* | 73.2* | 79.5* | 66.3* | tim10 confirm=64.1*
